# Laboratory results published in the supplement of paper PMC10941209.
# Values without a mark were called inactive.
# Test system: Toxoplasma gondii RH 2F1 tachyzoites (intracellular in HFF)
# Experiment: parasite survival relative to DMSO control; higher = less antiparasitic activity, active = 20 or less
# Conditions: 1 µM; 72 h
# How it was run: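 Toxoplasma gondii RH-2F1 tachyzoites expressing β-galactosidase (5 × 10^3 per well) were used to infect HFF cells at 5 × 10^3 cells/well in 96-well plates for 3 h in D2 medium. Cells then received compound at 1 μM for 72 h at 37°C in 5% CO2, were lysed for 15 min, and were given CPRG, with absorbance at 570 nm read after 30 min. Survival denotes this signal as a percentage of DMSO-treated infected controls. Each value reflects 2 or more biological replicates.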
row,Structure (SMILES),parasite survival
1,Cc1cccc(C)c1C(=O)Nc1nc(-c2ccccn2)cc2ccccc12,4.42% (active)
2,Cc1c(OCC(F)(F)F)ccnc1C[S+]([O-])c1nc2ccccc2[nH]1 (stereo not given),45.7%
3,N=C(N)c1ccc(COc2ccc(Cl)cc2)cc1,54.6%
4,CCC(C)n1ncn(-c2ccc(N3CCN(c4ccc(OCC5COC(Cn6cncn6)(c6ccc(Cl)cc6Cl)O5)cc4)CC3)cc2)c1=O (stereo not given),3.93% (active)
5,Nc1nc(NC2Cc3ccc(F)cc3C2)nc(N2CCCCC2)n1 (stereo not given),41.9%
6,O=P(O)(O)C(CCCc1cccc(Oc2ccccc2)c1)S(=O)(=O)O (stereo not given),65.2%
7,COc1ccc(C2CNC(=O)C2)cc1OC1CCCC1 (stereo not given),69.8%
8,Cn1cncc1[C@@](N)(c1ccc(Cl)cc1)c1ccc2c(c1)c(-c1cccc(Cl)c1)cc(=O)n2C,59.1%
9,NNC(=O)c1ccncc1,63.2%
10,Fc1ccc(-c2nc(-c3c[nH]c4ccc(Br)cc34)[nH]c2-c2ccc(F)cc2)cc1,36.6%
